Assay outcomes: PubChem BioAssay, National Center for Advancing Translational Sciences (NCATS)
HP1b chromo inh = HP1-beta chromodomain-methylated histone interaction inhibition; P83916; AlphaScreen HP1-beta / biotin-H3K9me3 peptide binding; Potency, µM (top dose mostly 114 µM), for the others: top-dose activity change, negative = inhibition, most hits filed as inhibitors; 0.56% of 390,000 active; AID 540317; further: nearly all actives have a fitted effect of over 70% in size
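HP1-beta protein (50 nM final) preincubated 30 min at room temperature with biotinylated H3(1-18)K9me3 peptide (50 nM) in PBS pH 7.4, 0.01% Tween-20, then compound added for 30 min. AlphaScreen streptavidin donor/nickel chelate acceptor beads (10 ug/mL final), 30 min dark, luminescence read.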
BAZ2B block = inhibitors of human BAZ2B bromodomain. AlphaScreen BAZ2B-H3K14Ac peptide displacement. Q9UIF8. Potency, µM (highest dose often 114 µM), for inactives: at the top dose activity change, negative = inhibition, actives largely listed as inhibitors. 4.4% of 360,000 active; further: on the % scale 0 is the no-effect control and ±100 the full control effect; nearly all actives have a fitted effect of over 60% in size
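Complex of BAZ2B and biotin-H3K14Ac (50 nM apiece) forms over 30 min at RT, then faces library compounds up to 110 uM for another 30 min; AlphaScreen beads added, 20 min dark incubation, luminescence read.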
L3MBTL1 block = inhibitors of human L3MBTL1. Q9Y468. AlphaScreen L3MBTL1–H3K9me1 peptide binding. Potency, µM (series often up to 57.1 µM), inactives show at the highest dose activity, negative = inhibition, actives largely listed as inhibitors. 0.66% of 230,000 active; further: on the % scale 0 is the no-effect control and ±100 the full control effect; nearly all actives have a fitted effect of over 60% in size
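First, the protein-peptide complex forms for 30 min at room temperature (L3MBTL1 50 nM, biotinylated H3K9me1 peptide 75 nM). Next, compounds are pin-transferred and incubated 30 min. Finally, AlphaScreen beads are added and read after 30 min.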
Sfp inh = blocks B. subtilis Sfp PPTase activity; Potency, µM, for the others: largest response in the series, negative = inhibition, most hits filed as inhibitors; Q9F4F7; 3.5% of 310,000 active; Biochemical Sfp PPTase activity, qHTS;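 further: the enzyme is Sfp with the accession as filed and its product quenches rhodamine fluorescence; 0% = enzyme reaction without inhibitor and -100% = no enzyme wells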
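Buffer: 50 mM Hepes-Na pH 7.6, 10 mM MgCl2, 0.01% Nonidet P-40, 0.01% BSA. Enzyme 15 nM, pre-exposed to compound 15 min; substrates then added and fluorescence change tracked over 30 min.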
JMJD2A Tudor inh = inhibitors of human JMJD2A Tudor domain; O75164; AlphaScreen JMJD2A-Tudor / H3K4me3 peptide binding; Potency, µM (top dose mostly 114 µM), for the others: top-dose activity change, negative = inhibition, most hits filed as inhibitors; 4.4% of 390,000 active; AID 504339; further: on the % scale 0 is the no-effect control and ±100 the full control effect; nearly all actives have a fitted effect of over 50% in size
G9a inh = blocks human histone lysine methyltransferase G9a; Potency, µM (top dose mostly 102 µM), without a hit: at the top dose activity, negative = inhibition, usual class: inhibitors; 8.8% of 350,000 active; G9a H3K9 monomethylation, AlphaScreen, 2 h; Q96KQ7; further: on the % scale 0 is the no-effect control and ±100 the full control effect; nearly all actives have a fitted effect of over 75% in size
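Methyltransferase reactions run at room temperature for 2 h (20 nM enzyme, 500 nM biotin-H3K9 peptide, 20 uM SAM) after a 15 min compound preincubation; product detected by AlphaScreen beads and anti-H3K9me1 antibody.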
* marks the source's active call; other numbers are inactive results; u = inconclusive; x = no result shown; ! = repeats disagree; [ ] = another dose, or the depositor's remark. The list is not random: actives were taken first. Their share in the collection is about 12%. The call rests on the fitted dose curve; in most records, active means well fitted curve in the direction sought with a large enough effect; inconclusive means small, poorly fitted or top-dose-only effect, or another doubt; inactive means no such curve, though single readings can be large; an effect the other way counts as inactive or inconclusive. Potency means the concentration at half of the fitted maximal effect.

SMILES	HP1b chromo inh	BAZ2B block	L3MBTL1 block	Sfp inh	JMJD2A Tudor inh	G9a inh
CN(C)N1C(=O)/C(=C/c2ccco2)SC1=Nc1ccccc1	-11%	x	x	x	-29%	x
Cn1c(-c2cnn(-c3ccccc3)c2-n2cccc2)n[nH]c1=S	13%	-37%	12%	10%	8.9µM*	8.9µM*
O=c1c(Cc2c(F)cccc2Cl)c(O)ccn1C1CCCCCC1	46%	u	-8%[11.4 µM]	2%	-5%	-11%
CCCn1c2ccccc2c2cnn(CC(=O)NCCCN(Cc3ccccc3)C(C)C)c(=O)c21	12%	-4%	x	x	-9%	-2%[59 µM]
COc1ccc2sc(-c3ccccc3OC)c(C#Cc3cncn3C)c2c1	0%	x	-19%	x	40µM*	x
CN(C1CCCCC1)S(=O)(=O)c1ccc2c(c1)c(=O)c(C(=O)NCc1ccc(Cl)cc1)cn2C	24%	x	x	x	3%	1%[59 µM]
COc1cc2c(cc1OC)C(CC#N)=NC(C)(C)C2	-5%	-8%	x	79µM*	-20%	u
Cc1nc(SC(C)C(=O)c2c(N)n(C)c(=O)n(C)c2=O)c2c(C)c(C)sc2n1 (centres undefined)	12%	-10%	-7%	x	u	7.1µM*
O=c1[nH]c(SCc2c(F)cccc2Cl)nc2c1CCC2	21%	-10%	x	x	-22%	-4%[59 µM]
N#CC(Sc1ccccn1)c1ccc(Cl)cc1 (centres undefined)	13%	7%	x	28µM*	-6%[11.4 µM]	7.9µM*
CCCn1nnnc1SCC(=O)c1ccc(NC(C)=O)cc1	40%	3%	4%	79µM*	-16%	u
COc1cc(Cl)c(C)cc1NC(=O)c1cc(CN2CCOCC2)on1	-20%	u	x	x	-24%	-1%[59 µM]
CSc1ccc(CNCc2c(C(=O)O)c(C)n(Cc3ccc(F)cc3Cl)c2C)cc1	-2%	-33%	x	x	u	-1%[59 µM]
COc1ccc(C(CNC(=O)c2oc3ccc(C)cc3c2C)N2CCOCC2)cc1 (centres undefined)	32%	-23%	x	x	-14%	-8%[59 µM]
O=C1CC(c2ccc(O)cc2)Oc2cc(O)cc(O)c21 (centres undefined)	27%	-10%	-3%	-6%	-15%	-5%
Cc1ccc(-c2cc(C(=O)N3CCN(c4ccc(O)cc4)CC3)c3ccccc3n2)cc1	u	x	-30%	x	28µM*	x
C[C@H]1CN([C@@H](C)CO)C(=O)c2cc(NC(=O)NC3CCCCC3)ccc2O[C@H]1CN(C)C(=O)Nc1ccc(C(F)(F)F)cc1	82%	x	-2%	x	-24%	x
CSc1ncc(Cl)c(C(=O)N(Cc2ccc(N(C)C)cc2)Cc2ccco2)n1	u	18µM*	x	x	22µM*	13µM*
O=C(/C=C/c1ccc(O)c(O)c1)O[C@H](Cc1ccc(O)c(O)c1)C(=O)O	x	3.5µM*	x	50µM*	x	u
Cc1onc(-c2ccccc2Cl)c1C(=O)Oc1ccccc1F	79%	112%	x	x	42%	33%[59 µM]
COc1ccc(NC(=O)c2sc3nc[nH]c(=O)c3c2C)cc1Cl	9%[57 µM]	3%	x	x	-9%	15%[59 µM]
CN(C)S(=O)(=O)c1cccc(NC(=O)c2cc(=O)[nH]c(=O)[nH]2)c1	35%	u	x	u	u	1.1µM*
O=C(C1=C(O)C(=O)N(CCc2ccccc2)C1c1cccnc1)c1ccco1 (centres undefined)	21%	u	-11%	-5%	-18%	u
COc1cc(-c2c(C(C)=O)c(C)nc3c2C(=O)c2ccccc2-3)cc(OC)c1OC	15%	-1%	x	10%	5%	7%
CC(C)c1nc2ccc(C(=O)NCCCN3CCN(c4ccccc4F)CC3)cc2o1	27%[57 µM]	-18%	x	x	-12%	1%[59 µM]
SMILES	HP1b chromo inh	BAZ2B block	L3MBTL1 block	Sfp inh	JMJD2A Tudor inh	G9a inh
CC(C)C(=O)NC(=S)Nc1nnn(C)n1	u	56µM*	11%	-90%	1.1µM*	8.9µM*
CCCCC(=O)Nc1ccccc1C(C)C	x	-15%	-2%	13%	x	9%
CCN(CC)CCCC(C)NC(=O)c1c(NC(=O)c2ccccc2)sc2c1CCCC2 (centres undefined)	-10%	-14%	-1%	-18%	45µM*	79µM*
Cc1cccc2nc(-c3ccccn3)c(Nc3ccccc3)n12	5%	8.9µM*	x	x	40µM*	3%[59 µM]
Cc1ccc(/C=c2\s/c(=C(/C#N)C(=O)N3CCCC3)n(Cc3ccco3)c2=O)s1	-13%	u	-1%[11.4 µM]	13µM*	u	u
COCCSc1nnc(NC(=O)Cc2cccs2)s1	20%	8%	25%	-17%	-23%	u
CCc1ccc(Nc2n[n+](C)c(-c3ccc(C(=O)O)cc3)s2)cc1	x	-8%	x	11%	x	2%[12.7 µM]
N#Cc1ccc2c(c1)C[C@]1(CCCCN3C(=O)c4ccccc4C3=O)Oc3c(c(=O)oc4ccc(F)cc34)C2O1	x	-36%[22.9 µM]	x	9%	x	5%[2.33 µM]
CN(C)S(=O)(=O)c1cccc(NC(=O)CNC2CCCCC2)c1	u	u	2%	-10%	22µM*	50µM*
O=C(NCc1ccccn1)C1CCN(Cc2cccc(OCc3ccccc3)c2)CC1	u	u	-14%	-27%	3.5µM*	-14%
CC(Nc1cc(N2CCN(S(C)(=O)=O)CC2)ccc1[N+](=O)[O-])c1ccccc1 (centres undefined)	-2%	-36%	-7%	-2%	-34%	-5%[59 µM]
COc1ccc(N2CCN(CCCNC(=O)c3ccc4nc(Cc5ccccc5)oc4c3)CC2)cc1	-33%[57 µM]	40µM*	x	x	32µM*	14µM*
Cc1ccccc1Nc1cc(C(=O)NC2CCCC2)c2ccccc2n1	14%	x	x	x	-16%	11%[59 µM]
CN(C)c1ccc(/C=C/C=C2/SC(=S)N(c3ccccc3)C2=O)cc1	-92%	u	4.5µM*	-19%	5.6µM*	u
Cc1cc(Cl)ccc1OCC(=O)n1cc(C(=O)c2cc(Cl)ccc2O)cn1	x	-8%	11%	23%	x	79µM*
O=C1C=C(N2CCOCC2)C2(CCCCC2)O1	17%	u	u	-7%	0%	45µM*
Oc1cc2c(c(Cl)c1O)CCNC[C@H]2c1ccccc1	x	x	x	79µM*	x	x
CCOC(=O)c1c(N)sc(C(=O)Nc2ccccc2)c1C	u	-15%	-1%	20µM*	-30%	-2%[0.501 µM]
COc1ccccc1-c1n[nH]c(=S)n1-c1ccccc1	37%	-27%	-4%	-13%	7.9µM*	2.5µM*
